{
  "source": "paper PMC4336329",
  "about": "(PLoS ONE, 2015)",
  "note": "Out of some 310,000 compounds screened, about 14,000 (4.5%) showed an effect of 50% or more. Effects have a minus sign here. The full list was thinned out, with strong results kept by preference.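 Also: peak tail current of the secondary pulse compared with the same well before compound.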",
  "data": [
    {"molecular_target": "human ether-à-go-go-related gene (hERG) potassium channel (human, UniProt Q12809)", "sequence (Q12809 whole entry, looked up)": "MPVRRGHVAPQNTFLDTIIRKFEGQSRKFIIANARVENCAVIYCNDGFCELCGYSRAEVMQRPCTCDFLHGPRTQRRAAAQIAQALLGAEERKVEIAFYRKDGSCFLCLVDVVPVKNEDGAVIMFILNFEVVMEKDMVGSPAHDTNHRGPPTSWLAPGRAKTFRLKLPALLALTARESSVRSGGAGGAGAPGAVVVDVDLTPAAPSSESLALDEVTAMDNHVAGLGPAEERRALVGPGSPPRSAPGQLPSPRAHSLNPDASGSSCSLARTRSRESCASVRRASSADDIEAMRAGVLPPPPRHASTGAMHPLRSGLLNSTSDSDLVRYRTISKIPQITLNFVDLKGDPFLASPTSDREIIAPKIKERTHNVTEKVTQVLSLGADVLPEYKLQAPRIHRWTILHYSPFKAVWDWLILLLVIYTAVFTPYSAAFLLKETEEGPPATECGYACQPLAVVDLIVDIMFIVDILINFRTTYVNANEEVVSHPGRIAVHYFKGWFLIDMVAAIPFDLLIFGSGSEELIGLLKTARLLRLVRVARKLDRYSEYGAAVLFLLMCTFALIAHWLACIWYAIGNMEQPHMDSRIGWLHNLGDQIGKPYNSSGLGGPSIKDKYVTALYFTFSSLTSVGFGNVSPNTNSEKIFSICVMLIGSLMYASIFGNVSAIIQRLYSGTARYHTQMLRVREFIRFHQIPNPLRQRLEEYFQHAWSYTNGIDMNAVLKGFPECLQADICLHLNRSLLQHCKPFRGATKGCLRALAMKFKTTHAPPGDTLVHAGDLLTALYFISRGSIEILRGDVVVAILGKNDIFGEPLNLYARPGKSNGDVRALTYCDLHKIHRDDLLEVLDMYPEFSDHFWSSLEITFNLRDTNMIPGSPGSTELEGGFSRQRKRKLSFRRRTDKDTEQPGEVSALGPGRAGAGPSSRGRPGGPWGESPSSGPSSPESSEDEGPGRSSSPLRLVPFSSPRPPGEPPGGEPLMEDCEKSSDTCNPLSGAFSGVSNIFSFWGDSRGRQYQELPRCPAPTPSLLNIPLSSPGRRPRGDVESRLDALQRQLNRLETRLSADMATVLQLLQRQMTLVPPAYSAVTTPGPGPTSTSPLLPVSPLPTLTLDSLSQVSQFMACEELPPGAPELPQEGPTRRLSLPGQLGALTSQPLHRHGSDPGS", "experiment": "primary screen, population patch clamp on CHO cells stably expressing hERG; higher = less effect of the substance", "units": {"hERG current change (%, negative = inhibition) at 10uM": "%"}, "values": [
      {"smiles": "CC(C)C(=O)Nc1nc2cc3c(cc2s1)OCCO3", "hERG current change (%, negative = inhibition) at 10uM": -4.59},
      {"smiles": "N/C(=N\\OC(=O)COc1ccc2ccccc2c1Br)c1cccnc1", "hERG current change (%, negative = inhibition) at 10uM": 12.9},
      {"smiles": "CCC(=O)N1CCN(c2nc(-c3ccc(Cl)cc3)cs2)CC1", "hERG current change (%, negative = inhibition) at 10uM": -25},
      {"smiles": "CCCCCSc1cc(OC)c(CCN(C)C)cc1OC.O=C(O)/C=C\\C(=O)O", "hERG current change (%, negative = inhibition) at 10uM": -57.9},
      {"smiles": "COc1ccccc1/C=C/CN1CCN(c2ccccc2)CC1", "hERG current change (%, negative = inhibition) at 10uM": -15.6},
      {"smiles": "Cc1ccc(/C=N\\NC(=O)/C(=C\\Nc2nccc(C)n2)NC(=O)c2ccccc2)cc1", "hERG current change (%, negative = inhibition) at 10uM": -9.72},
      {"smiles": "O=C(Nc1cc(S(=O)(=O)N2CCCCC2)ccc1Cl)c1ccc(F)cc1", "hERG current change (%, negative = inhibition) at 10uM": -8.99},
      {"smiles": "CC(C)O.COc1cc(/C=N/NC(=O)c2ccc(O)cc2)ccc1Oc1ccc([N+](=O)[O-])cn1", "hERG current change (%, negative = inhibition) at 10uM": -32},
      {"smiles": "COCCCNC(=O)CCc1nc2cccnc2n1Cc1ccccc1", "hERG current change (%, negative = inhibition) at 10uM": -29.8},
      {"smiles": "O=C1N(Cc2cccc(Cl)c2)C[C@@H]2C[C@@H](c3c[nH]c4ccccc34)N3CCC[C@@]123", "hERG current change (%, negative = inhibition) at 10uM": -74.8},
      {"smiles": "CCOC(=O)c1c(NCc2ccccc2)n[nH]c1C", "hERG current change (%, negative = inhibition) at 10uM": 5},
      {"smiles": "CCN1CCN(c2ccc(S(=O)(=O)N3CCCCC3)cc2NC(=O)COc2ccccc2)CC1", "hERG current change (%, negative = inhibition) at 10uM": -66.6},
      {"smiles": "O=C(c1cccs1)N1CCC(C(=O)N2CCN(Cc3ccc4c(c3)OCO4)CC2)CC1", "hERG current change (%, negative = inhibition) at 10uM": -59.9},
      {"smiles": "COc1cccc(/C=N/NC(=O)c2cc(-c3cccn3C)n[nH]2)c1", "hERG current change (%, negative = inhibition) at 10uM": -61.1},
      {"smiles": "COc1cc2ccccc2cc1C(=O)Nc1ccccc1N1CCCC1", "hERG current change (%, negative = inhibition) at 10uM": -4.16},
      {"smiles": "CCn1c(COc2ccc(C)cc2)nnc1SCc1ccc(C#N)cc1", "hERG current change (%, negative = inhibition) at 10uM": -59.6},
      {"smiles": "Cc1ccc2[nH]c(=O)c(CN(C(=O)c3cccc([N+](=O)[O-])c3)C(C)C)cc2c1", "hERG current change (%, negative = inhibition) at 10uM": -50.5},
      {"smiles": "CCOC(=O)C1CCN(CC(O)COCc2cccs2)CC1", "note": "(centres unmarked)", "hERG current change (%, negative = inhibition) at 10uM": -38},
      {"smiles": "O=c1[nH]c(=S)[nH]c(O)c1N=Nc1cccc(S(=O)(=O)N2CCOCC2)c1", "hERG current change (%, negative = inhibition) at 10uM": 9.03},
      {"smiles": "Cc1cc(C)c(CN2CCC(N3CCC(C(=O)NCC4CCCO4)CC3)CC2)cc1C", "note": "(centres unmarked)", "hERG current change (%, negative = inhibition) at 10uM": -24.4},
      {"smiles": "O=C(/C=C/c1cccs1)N1CCN(Cc2ccc3c(c2)OCO3)CC1", "hERG current change (%, negative = inhibition) at 10uM": -47.9},
      {"smiles": "O=c1c(C=NCc2cccnc2)c(C(F)(F)F)[nH]n1-c1nc2ccccc2s1", "hERG current change (%, negative = inhibition) at 10uM": 9.04},
      {"smiles": "O=C(NCc1ccccc1)C1CC(=O)N(C2CCCCC2)C1", "note": "(centres unmarked)", "hERG current change (%, negative = inhibition) at 10uM": 17.8},
      {"smiles": "C/C(=N\\Nc1ncnc2sc(C)c(C)c12)c1ccccn1", "hERG current change (%, negative = inhibition) at 10uM": -35.5},
      {"smiles": "O=c1cc(NS(=O)(=O)c2ccccc2)nc(SCc2ccccc2Cl)[nH]1", "hERG current change (%, negative = inhibition) at 10uM": 6.99},
      {"smiles": "COc1ccccc1N(CC(O)COc1c(C)cc(C)cc1C)S(=O)(=O)c1ccccc1", "note": "(centres unmarked)", "hERG current change (%, negative = inhibition) at 10uM": -0.161},
      {"smiles": "COc1ccc(N2CCN(c3ncnc4scc(-c5ccc(C)cc5)c34)CC2)cc1", "hERG current change (%, negative = inhibition) at 10uM": 13},
      {"smiles": "O=C(Nc1ccc(Cl)cc1Cl)C1CCC(=O)N1Cc1ccccc1Cl", "note": "(centres unmarked)", "hERG current change (%, negative = inhibition) at 10uM": -2.67},
      {"smiles": "Cc1ccccc1CN1CCC(N2CCC(C(=O)NCC3CCCO3)CC2)CC1", "note": "(centres unmarked)", "hERG current change (%, negative = inhibition) at 10uM": -1.07},
      {"smiles": "CCCN(CC1CC1)C(=S)Nc1ccc(C(C)=O)cc1", "hERG current change (%, negative = inhibition) at 10uM": 0.105},
      {"smiles": "CCn1cc(CN2CCC(C(=O)Nc3ccc(Oc4cccnc4)cc3)CC2)c(C)n1", "hERG current change (%, negative = inhibition) at 10uM": -18.4},
      {"smiles": "Cc1cc(NC(=O)CCC(=O)N(CCc2ccccc2)C(C(=O)NC2CCCC2)c2ccco2)no1", "note": "(centres unmarked)", "hERG current change (%, negative = inhibition) at 10uM": -66.1},
      {"smiles": "O=[N+]([O-])c1ccc(N2CCCCC2)cn1", "hERG current change (%, negative = inhibition) at 10uM": 8.92},
      {"smiles": "CNC(=O)n1cc(C)c(-c2cccs2)n1", "hERG current change (%, negative = inhibition) at 10uM": 5.15},
      {"smiles": "COc1ccc(/C=C/c2nc3sc4c(c3c(=O)o2)CCC4)cc1", "hERG current change (%, negative = inhibition) at 10uM": 4.28},
      {"smiles": "O=C(c1cc(-c2ccc(Cl)cc2)nc2ccccc12)N1CCC1", "hERG current change (%, negative = inhibition) at 10uM": -59.7},
      {"smiles": "CC1=NN(/C(=N\\c2nnc(C)s2)Nc2ccccc2)[C@H](c2ccc(C)cc2)S1", "hERG current change (%, negative = inhibition) at 10uM": -13.5},
      {"smiles": "O=C(Cn1cnc2c(nnn2Cc2ccccc2)c1=O)NCc1ccccc1Cl", "hERG current change (%, negative = inhibition) at 10uM": 5.76},
      {"smiles": "COc1cccc(NC(=O)CCC(=O)Nc2ccc3nc(N4CCOCC4)cc(C)c3c2)c1", "hERG current change (%, negative = inhibition) at 10uM": 23.4},
      {"smiles": "CCc1cc[n+](C2=C([O-])c3ccccc3C(=O)/C2=N\\S(=O)(=O)c2cccs2)cc1", "hERG current change (%, negative = inhibition) at 10uM": -11.6},
      {"smiles": "CC(C)n1cc(CN2CCCC(C(=O)Nc3ccccc3Oc3cccnc3)C2)cn1", "note": "(centres unmarked)", "hERG current change (%, negative = inhibition) at 10uM": -42.4},
      {"smiles": "CCc1ccc(NC(=O)c2cc(C(C)C)on2)cc1", "hERG current change (%, negative = inhibition) at 10uM": -27.3},
      {"smiles": "N#C/C(=C/c1ccc(Sc2nc3ccccc3[nH]2)o1)c1ccccc1F", "hERG current change (%, negative = inhibition) at 10uM": -7.86},
      {"smiles": "Cc1ccc(C(=O)N/C(=C/c2ccc(-c3cccc([N+](=O)[O-])c3)o2)C(=O)NCCCN(C)C)cc1", "hERG current change (%, negative = inhibition) at 10uM": -80},
      {"smiles": "COc1ccc(CCC(=O)OCC(=O)Nc2sccc2C(N)=O)cc1", "hERG current change (%, negative = inhibition) at 10uM": -5.4},
      {"smiles": "CCNC(=O)c1ccccc1NC(=O)c1cccc(S(=O)(=O)N2CCC(C)CC2)c1", "hERG current change (%, negative = inhibition) at 10uM": -55.4},
      {"smiles": "CCS(=O)(=O)Nc1ccc(C2=NN(S(=O)(=O)c3ccc(F)cc3)C(c3ccco3)C2)cc1", "note": "(centres unmarked)", "hERG current change (%, negative = inhibition) at 10uM": -38.8}
    ]}
  ]
}
